From PubChem BioAssay come the findings set out here.

SMILES strings stand for the structures. Where “and” joins values, the source holds several entries; their conditions need not be identical. Identical values can stand only once.

The nature of one test: sensitizers of A549 cells to miR-34 induction, primary screen, imaging, A549 dox-inducible miR-34, nuclei and caspase counts (AID 1347080). Also: test concentration not given here. As to conditions: A549 miR-34 inducible, Hoechst nuclei count, 48 h; measured here: total cells with miR-34 induction; stronger effect = lower value.
For the molecule `CCCCCCCCCCCCCCCCOC[C@H](COP(=O)([O-])OCC[N+](C)(C)C)OC(=O)NC`, the cell count was 5360 and 4990.
Still for that read-out and setting: as for `C[C@H](CCC(=O)NCC(=O)O)[C@H]1CC[C@H]2[C@@H]3[C@H](O)C[C@@H]4C[C@H](O)CC[C@]4(C)[C@H]3C[C@H](O)[C@]12C`, the figure is 8770; as for `CCCCCCCCCC(=O)OCC(CO)OC(=O)CCCCCCCCC` (configuration not stated), 4940.
Take `O=C(O)CCC/C=C\C[C@@H]1[C@@H](/C=C/[C@@H](O)COc2cccc(C(F)(F)F)c2)[C@H](O)C[C@@H]1O`: the cell count was 5470 and 6950.
As to `CCCCC[C@H](O)/C=C/[C@@H]1[C@@H](CCCCCCC(=O)O)[C@@H](O)C[C@H]1O`, the cell count is 5960 and 6030.
On to `CCCCC[C@H](O)/C=C/[C@@H]1[C@H]2C/C(=C/CCCC(=O)O)C[C@H]2C[C@H]1O`, for which the cell count was determined as 5920.
The same measure, in the same setting: as for `COc1c(O[C@@H]2O[C@H](CO)[C@@H](O)[C@H](O)[C@H]2O)cc2c(c1OC)-c1ccc(SC)c(=O)cc1C(NC(C)=O)CC2` (some centres not stated), the figure is 8970; as for `CCCCC(C)(O)C/C=C/[C@H]1[C@H](O)CC(=O)[C@@H]1CCCCCCC(=O)O` (some centres not stated), 6180 and 5400.
For the molecule `CO[C@@H]1[C@@H](OC(N)=O)[C@@H](O)C(Oc2ccc3c(O)c(NC(=O)c4ccc(O)c(CC=C(C)C)c4)c(=O)oc3c2C)OC1(C)C` (some centres not stated), the cell count stood at 9430.
Same read-out and setting: the result for `CCCCCCCC/C=C\CCCCCCCCOC[C@H](COP(=O)([O-])OCC[N+](C)(C)C)OC(C)=O` reads 6070; that for `COc1ccc2c(OC)c3ccoc3nc2c1OC`, 8660; that for `CCCCCCCCCCCCCCCCCCOC[C@@H](O)COP(=O)([O-])OCC[N+](C)(C)C`, 5980.
Same read-out and setting: as for `C=C1CC[C@H](O)C/C1=C/C=C1\CCC[C@]2(C)[C@@H]([C@H](C)CC[C@@H](O)C(C)(C)O)CC[C@@H]12`, the figure is 5660; as for `CCCCC[C@H](O)/C=C/[C@@H]1[C@@H](C/C=C\CCCC(=O)O)[C@H]2CO[C@@H]1C2`, 5990; as for `CCCCC/C=C\C[C@@H](O)/C=C/C=C\C/C=C\CCCC(=O)O`, 4740.
On the same count and under the same terms, the result for `C=C1C(c2ccc(C)cc2)=CCc2cc(C)cc(C)c21` reads 1920.
With `C[N+]1(C)C[C@@H](O)C[C@H]1C(=O)[O-]`, the cell count amounted to 8350.
With `CCCCCC(O)/C=C/C=O` (configuration not stated), the cell count amounted to 5280.
With `CCCCCCCCCCCCCCCC(=O)C1=C(O)C(CO)OC1=O` (configuration not stated), the cell count is 5220.
Take `CCCCC[C@H](O)/C=C/[C@@H]1[C@H]2C/C(=C/CCCC(=O)O)O[C@H]2C[C@H]1O`: the cell count is 6320 and 6530.
Same read-out and setting: the result for `CCCCCCCCCCCCCCCCCCOC[C@H](COP(=O)([O-])OCC[N+](C)(C)C)OC(C)=O` reads 5740 and 5730; that for `COC(C)(C)CCCC(C)C/C=C/C(C)=C/C(=O)O` (configuration not stated), 5680.
Same read-out and setting: the result for `COc1c(O)cc2c(c1O)C1OC(CO)C(O)C(O)C1OC2=O` (configuration not stated) reads 9380.

Still in this test, the particulars now being: A549 miR-34 inducible, Hoechst nuclei count, 48 h; measured here: total cells without miR-34 induction.
With `c1ccc2c(c1)CCCc1cc(NCCN3CCOCC3)nnc1-2`, the cell count came out at 9100.
With `COC(=O)C1=CO[C@@H](C)[C@H]2CN3CCc4c([nH]c5ccccc45)[C@@H]3C[C@H]12`, the cell count is 7600.
On the same count and under the same terms, as for `CCCCC[C@H](O)/C=C/[C@@H]1[C@@H](CC(=O)CCCCC(=O)O)[C@@H](O)C[C@H]1O`, the figure is 5980 and 6600.
As for `CCCCCCCCCCCCCCCC(=O)OCC(COP(=O)(O)O)OC(=O)CCCCCCCCCCCCCCC` (configuration not stated), the cell count worked out at 6340.
The same measure, in the same setting: as for `Cc1n[nH]c(=O)[nH]c1=O`, the figure is 10000; as for `CCCCCCCCCCCCCCC[C@@H](O)[C@@H](N)CO`, 5290; as for `CCCCC/C=C\C[C@@H](O)/C=C/C=C/C=C\[C@@H](O)CCCC(=O)O`, 6240.
Same read-out and setting: as for `CCCCCCCCCCCCCCC[C@@H](O)[C@H](CO)NC(C)=O`, the figure is 5090.
On the same count and under the same terms, the result for `CCCCCC(=O)/C=C/[C@H]1[C@H](O)CC(=O)[C@@H]1C/C=C\CCCC(=O)O` reads 6300.
For the molecule `CCCCCCCCCCCCC(O)C(=O)O` (configuration not stated), the cell count is 6330 and 6060.
For the molecule `CCCCC[C@H](O)/C=C/[C@H]1OC(O)C[C@H](O)[C@@H]1C/C=C\CCCC(=O)O` (some centres not stated), the cell count amounted to 6300.
The same measure, in the same setting: the result for `O[C@@H]1[C@@H](O)C=C2CCN3Cc4cc5c(cc4[C@H]1C23)OCO5` (some centres not stated) reads 2530; that for `COC(=O)[C@H]1[C@H]2C[C@@H]3c4[nH]c5cc(OC)ccc5c4CCN3C[C@H]2C[C@@H](OC(=O)/C=C/c2cc(OC)c(OC)c(OC)c2)[C@@H]1OC`, 8390.
As to `CCCCCCCC/C=C\CCCCCCCC(=O)OCC(CO)OC(=O)CCCCCCC/C=C\CCCCCCCC` (configuration not stated), the cell count was found to be 4970.
Consider `CCCCCCCCCCCCCCCC(=O)NCCc1ccc(O)c(O)c1`, for which the cell count was 5980.
On the same count and under the same terms, as for `CCCCC[C@H](O)/C=C/[C@@H]1[C@@H](C/C=C\CCCC(=O)O)[C@@H](O)C[C@@H]1O`, the figure is 6560 and 6230; as for `CCCCCCCCCCCCCCCCOC[C@H](COP(=O)([O-])OCC[N+](C)(C)C)OC(=O)NC`, 5690 and 5620.
On the same count and under the same terms, as for `C[C@H](CCC(=O)NCC(=O)O)[C@H]1CC[C@H]2[C@@H]3[C@H](O)C[C@@H]4C[C@H](O)CC[C@]4(C)[C@H]3C[C@H](O)[C@]12C`, the figure is 10200; as for `CCCCCCCCCC(=O)OCC(CO)OC(=O)CCCCCCCCC` (configuration not stated), 4860; as for `O=C(O)CCC/C=C\C[C@@H]1[C@@H](/C=C/[C@@H](O)COc2cccc(C(F)(F)F)c2)[C@H](O)C[C@@H]1O`, 5680 and 6530.
For the molecule `CCCCC[C@H](O)/C=C/[C@@H]1[C@@H](CCCCCCC(=O)O)[C@@H](O)C[C@H]1O`, the cell count was 6550 and 6090.
In the case of `CCCCC[C@H](O)/C=C/[C@@H]1[C@H]2C/C(=C/CCCC(=O)O)C[C@H]2C[C@H]1O`, the cell count worked out at 6280.
For `COc1c(O[C@@H]2O[C@H](CO)[C@@H](O)[C@H](O)[C@H]2O)cc2c(c1OC)-c1ccc(SC)c(=O)cc1C(NC(C)=O)CC2` (some centres not stated), the cell count worked out at 10100.
On the same count and under the same terms, as for `CCCCC(C)(O)C/C=C/[C@H]1[C@H](O)CC(=O)[C@@H]1CCCCCCC(=O)O` (some centres not stated), the figure is 6620 and 6130; as for `CO[C@@H]1[C@@H](OC(N)=O)[C@@H](O)C(Oc2ccc3c(O)c(NC(=O)c4ccc(O)c(CC=C(C)C)c4)c(=O)oc3c2C)OC1(C)C` (some centres not stated), 11000; as for `CCCCCCCC/C=C\CCCCCCCCOC[C@H](COP(=O)([O-])OCC[N+](C)(C)C)OC(C)=O`, 6700.
The same measure, in the same setting: as for `COc1ccc2c(OC)c3ccoc3nc2c1OC`, the figure is 10100.
For the molecule `CCCCCCCCCCCCCCCCCCOC[C@@H](O)COP(=O)([O-])OCC[N+](C)(C)C`, the cell count was found to be 6180.
With `C=C1CC[C@H](O)C/C1=C/C=C1\CCC[C@]2(C)[C@@H]([C@H](C)CC[C@@H](O)C(C)(C)O)CC[C@@H]12`, the cell count was 5500.
For the molecule `CCCCC[C@H](O)/C=C/[C@@H]1[C@@H](C/C=C\CCCC(=O)O)[C@H]2CO[C@@H]1C2`, the cell count stood at 6040.
On the same count and under the same terms, the result for `CCCCC/C=C\C[C@@H](O)/C=C/C=C\C/C=C\CCCC(=O)O` reads 5630; that for `C=C1C(c2ccc(C)cc2)=CCc2cc(C)cc(C)c21`, 2210.
Same read-out and setting: as for `C[N+]1(C)C[C@@H](O)C[C@H]1C(=O)[O-]`, the figure is 9610.
Take `CCCCCC(O)/C=C/C=O` (configuration not stated): the cell count was 5530.
With `CCCCCCCCCCCCCCCC(=O)C1=C(O)C(CO)OC1=O` (configuration not stated), the cell count amounted to 5960.
On the same count and under the same terms, the result for `CCCCC[C@H](O)/C=C/[C@@H]1[C@H]2C/C(=C/CCCC(=O)O)O[C@H]2C[C@H]1O` reads 6040 and 6220; that for `CCCCCCCCCCCCCCCCCCOC[C@H](COP(=O)([O-])OCC[N+](C)(C)C)OC(C)=O`, 5930 and 5720.
Take `COC(C)(C)CCCC(C)C/C=C/C(C)=C/C(=O)O` (configuration not stated): the cell count stood at 6210.
Same read-out and setting: as for `COc1c(O)cc2c(c1O)C1OC(CO)C(O)C(O)C1OC2=O` (configuration not stated), the figure is 10300.
